The sample as a whole holds a higher share of the strongest signals than the screen did.

Assay in all cases: glycan array binding signal (z-score within array); higher = stronger binding
Details in all cases: glycan notation: IUPAC condensed, linker removed

Experiment [1] concerns the target Fuc(a1-2)Gal(b1-3)GalNAc(b1-4)[Neu5Ac(a2-3)]Gal(b1-4)Glc. In a few lines:
(§1)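 Glycan array data were curated from 3228 arrays in the Consortium for Functional Glycomics database and kept only where the protein sequence was available. Glycan names were converted to IUPAC-condensed notation, and columns mapping to the same glycan were averaged. The binding signal is a within-array Z-score, averaged across arrays of the same protein sequence at different concentrations or buffers and across linkers. Negative Z-scores can be read as non-binding.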

The target in experiment [2] is Fuc(a1-2)[GalNAc(a1-3)]Gal(b1-4)[Fuc(a1-3)]GlcNAc. In a few lines:
as §1

The target in experiment [3] is Gal(b1-3)GlcNAc(b1-3)Gal(b1-4)GlcNAc. In a few lines: as §1
The target in experiment [4] is Gal(b1-4)GlcNAc(b1-3)[Gal(b1-4)GlcNAc(b1-6)]GalNAc. In a few lines:
as §1

The next experiment concerns the target Gal3S6S(b1-4)GlcNAc6S. In outline:
as §1

The target of another experiment is Glc(a1-4)Glc. In a few lines:
as §1

Experiment [5] concerns the target GlcNAc(b1-4)Gal(b1-4)GlcNAc. In a few lines: as §1
The target in experiment [6] is Man(a1-2)Man(a1-2)Man(a1-3)Man. In outline:
as §1

Experiment [7] deals with Man(a1-2)Man(a1-2)Man(a1-6)[Man(a1-3)]Man. In a few lines: as §1
The target of experiment [8] is Man(a1-2)Man(a1-3)[Man(a1-6)]Man(a1-6)[Man(a1-2)Man(a1-3)]Man(b1-4)GlcNAc(b1-4)GlcNAc. In a few lines:
as §1

In experiment [9] the target is Man(a1-3)[Man(a1-6)]Man(b1-4)GlcNAc(b1-4)GlcNAc. In a few lines:
as §1

Experiment [10] has as its target Neu5Ac(a2-3)Gal(b1-4)[Fuc(a1-3)]GlcNAc(b1-3)Gal(b1-4)GlcNAc. In a few lines:
as §1

The target of a further experiment is Neu5Ac(a2-8)Neu5Ac. In outline:
as §1

Experiment [11] deals with Fuc(a1-2)Gal(b1-4)[Fuc(a1-3)]GlcNAc. In a few lines: as §1
Experiment [12] concerns the target Fuc(a1-2)Gal(b1-4)[Fuc(a1-3)]GlcNAc(b1-3)Gal(b1-4)[Fuc(a1-3)]GlcNAc. In outline:
as §1

Experiment [13] concerns the target Fuc(a1-3)[Gal3S(b1-4)]GlcNAc. In outline:
as §1

In experiment [14] the target is Fuc(a1-3)[Gal3S(b1-4)]GlcNAc6S. In a few lines: as §1
The target of a further experiment is Gal(a1-3)Gal(b1-3)GlcNAc. In outline:
as §1

The target in experiment [15] is Gal(a1-3)Gal(b1-4)[Fuc(a1-3)]GlcNAc. In outline: as §1
The target of another experiment is Gal(a1-3)GalNAc. In a few lines:
as §1

For the next experiment, the target named is Gal3S(b1-4)Glc. In a few lines:
as §1

Another experiment deals with Gal3S6S(b1-4)GlcNAc. In a few lines: as §1
The target in the next experiment is Gal4S6S(b1-4)GlcNAc. In outline: as §1
In the next experiment the target is GlcNAc3Prop(b1-4)GlcNAc. In outline:
as §1

For a further experiment, the target named is Kdn(a2-3)Gal(b1-4)GlcNAc. In outline:
as §1

The target in experiment [16] is Man(a1-2)Man(a1-3)[Man(a1-2)Man(a1-6)]Man(a1-6)[Man(a1-2)Man(a1-2)Man(a1-3)]Man. In outline: as §1
Another experiment concerns the target Neu5Ac(a2-3)Gal. In outline:
as §1

Experiment [17] deals with Neu5Ac(a2-3)Gal(b1-3)GalNAc(b1-4)[Neu5Ac(a2-3)]Gal(b1-4)Glc. In a few lines:
as §1

The target of experiment [18] is Neu5Ac(a2-3)Gal(b1-3)GlcNAc6S. In outline: as §1
Experiment [19] deals with Neu5Ac(a2-3)Gal(b1-3)[Neu5Ac(a2-3)Gal(b1-4)]GlcNAc. In outline:
as §1

Experiment [20] deals with Neu5Ac(a2-3)Gal(b1-4)GlcNAc(b1-2)Man(a1-3)[GlcNAc(b1-2)Man(b1-4)GlcNAc(b1-2)Man(a1-6)]Man(b1-4)GlcNAc(b1-4)GlcNAc. In outline:
as §1

In experiment [21] the target is Neu5Ac(a2-3)Gal(b1-4)GlcNAc6S. In a few lines:
as §1

Experiment [22] addresses Neu5Ac(a2-3)Gal6S(b1-4)[Fuc(a1-3)]GlcNAc. In outline:
as §1

The target of experiment [23] is Neu5Ac(a2-3)[GalNAc(b1-4)]Gal(b1-4)GlcNAc. In a few lines: as §1
In experiment [24] the target is Neu5Ac(a2-3)[Neu5Ac(a2-6)]GalNAc. In outline: as §1
Experiment [25] addresses Neu5Ac(a2-6)Gal(b1-4)GlcNAc(b1-3)Gal(b1-4)[Fuc(a1-3)]GlcNAc(b1-3)Gal(b1-4)[Fuc(a1-3)]GlcNAc. In a few lines:
as §1

For experiment [26], the target named is Neu5Ac(a2-6)GalNAc(b1-4)GlcNAc. In a few lines:
as §1

Experiment [27] deals with Neu5Ac9Ac(a2-6)Gal(b1-4)GlcNAc. In a few lines:
as §1

In experiment [28] the target is Neu5Gc(a2-3)Gal(b1-4)GlcNAc. In outline: as §1

B1: RS-IIL (Ralstonia solanacearum) (protein)
chain: AQQGVFTLPANTSFGVTAFANAANTQTIQVLVDNVVKATFTGSGTSDKLLGSQVLNSGSGAIKIQVSVNGKPSDLVSNQTILANKLNFAMVGSEDGTDNDYNDGIAVLNWPLG
Take B1: the “glycan array binding signal (z-score)” value was 0.021 in experiment [1]; 0.302 in experiment [2]; -0.381 in experiment [3]; -0.389 in experiment [4]; -0.385 in the experiment with Gal3S6S(b1-4)GlcNAc6S; -0.266 with Glc(a1-4)Glc. For the same molecule, the “glycan array binding signal (z-score)” value in experiment [5] was -0.389; in experiment [6], 4.58; in experiment [7], 5.58; in experiment [8], 4.71; in [9] it was 4.76; in experiment [10] it was -0.268. For the same molecule, the “glycan array binding signal (z-score)” value with Neu5Ac(a2-8)Neu5Ac is -0.388.

B2: MIC1 (Toxoplasma gondii), O00834 (protein)
chain: MGQALFLTVLLPVLFGVGPEAYGEASHSHSPASGRYIQQMLDQRCQEIAAELCQSGLRKMCVPSSRIVARNAVGITHQNTLQWRCFDTASLLESNQENNGVNCVDDCGHTIPCPGGVHRQNSNHATRHEILSKLVEEGVQRFCSPYQASANKYCNDKFPGTIARRSKGFGNNVEVAWRCYEKASLLYSVYAECASNCGTTWYCPGGRRGTSTELDKRHYTEEEGIRQAIGSVDSPCSEVEVCLPKDENPPLCLDESGQISRTGGGPPSQPPEMQQPADRSDERGGGKEQSPGGEAQPDHPTKGGNIDLPEKSTSPEKTPKTEIHGDSTKATLEEGQQLTLTFISTKLDVAVGSCHSLVANFLDGFLKFQTGSNSAFDVVEVEEPAGPAVLTIGLGHKGRLAVVLDYTRLNAALGSAAYVVEDSGCSSSEEVSFQGVGSGATLVVTTLGESPTAVSA
Turning to B2, the “glycan array binding signal (z-score)” value in experiment [1] is -0.232; in [11] it was -0.213; in [12] it was -0.138; in experiment [13], -0.041; in experiment [14], -0.233; with Gal(a1-3)Gal(b1-3)GlcNAc it was -0.059. Moreover, the “glycan array binding signal (z-score)” value in experiment [15] was -0.014; with Gal(a1-3)GalNAc it was -0.139; with Gal3S(b1-4)Glc, -0.149; with Gal3S6S(b1-4)GlcNAc, -0.228; with Gal4S6S(b1-4)GlcNAc, -0.218; with GlcNAc3Prop(b1-4)GlcNAc, -0.196. In addition, the “glycan array binding signal (z-score)” value with Kdn(a2-3)Gal(b1-4)GlcNAc was -0.256; in experiment [16], -0.307; with Neu5Ac(a2-3)Gal, -0.068; in experiment [17], -0.19; in experiment [18], 0.131; in [19], 4.31. In addition, the “glycan array binding signal (z-score)” value in [20] is 3.01; in experiment [21], 6.25; in experiment [22] it was -0.178; in experiment [23], 5.43; in experiment [24], -0.313; in [25], -0.268. In addition, the results for the “glycan array binding signal (z-score)” value in [26], in experiment [27] and in experiment [28] were -0.152, -0.294 and 9.71, respectively.

Values taken from the supplement of paper PMC8728848.
